Out of some 3,300 compounds screened, about 35 (1%) were called active. No stated cut-off is given here; in the data, active means inhibition above about 11%; inactive means the rest. A selection follows.
Molecular target: 1-phosphatidylinositol 4,5-bisphosphate phosphodiesterase beta-3 (Homo sapiens) (UniProt Q01970)
Experiment: retest of human PLCB3 enzyme blockers – biochemical, fluorescence, purified enzyme, confirmation (AID 743261)
Conditions: purified PLC-beta3, fluorogenic substrate fluorescence; at 12.3 µM; hits give high values

Sequence of 1-phosphatidylinositol 4,5-bisphosphate phosphodiesterase beta-3 (Homo sapiens) (Q01970 whole entry, looked up): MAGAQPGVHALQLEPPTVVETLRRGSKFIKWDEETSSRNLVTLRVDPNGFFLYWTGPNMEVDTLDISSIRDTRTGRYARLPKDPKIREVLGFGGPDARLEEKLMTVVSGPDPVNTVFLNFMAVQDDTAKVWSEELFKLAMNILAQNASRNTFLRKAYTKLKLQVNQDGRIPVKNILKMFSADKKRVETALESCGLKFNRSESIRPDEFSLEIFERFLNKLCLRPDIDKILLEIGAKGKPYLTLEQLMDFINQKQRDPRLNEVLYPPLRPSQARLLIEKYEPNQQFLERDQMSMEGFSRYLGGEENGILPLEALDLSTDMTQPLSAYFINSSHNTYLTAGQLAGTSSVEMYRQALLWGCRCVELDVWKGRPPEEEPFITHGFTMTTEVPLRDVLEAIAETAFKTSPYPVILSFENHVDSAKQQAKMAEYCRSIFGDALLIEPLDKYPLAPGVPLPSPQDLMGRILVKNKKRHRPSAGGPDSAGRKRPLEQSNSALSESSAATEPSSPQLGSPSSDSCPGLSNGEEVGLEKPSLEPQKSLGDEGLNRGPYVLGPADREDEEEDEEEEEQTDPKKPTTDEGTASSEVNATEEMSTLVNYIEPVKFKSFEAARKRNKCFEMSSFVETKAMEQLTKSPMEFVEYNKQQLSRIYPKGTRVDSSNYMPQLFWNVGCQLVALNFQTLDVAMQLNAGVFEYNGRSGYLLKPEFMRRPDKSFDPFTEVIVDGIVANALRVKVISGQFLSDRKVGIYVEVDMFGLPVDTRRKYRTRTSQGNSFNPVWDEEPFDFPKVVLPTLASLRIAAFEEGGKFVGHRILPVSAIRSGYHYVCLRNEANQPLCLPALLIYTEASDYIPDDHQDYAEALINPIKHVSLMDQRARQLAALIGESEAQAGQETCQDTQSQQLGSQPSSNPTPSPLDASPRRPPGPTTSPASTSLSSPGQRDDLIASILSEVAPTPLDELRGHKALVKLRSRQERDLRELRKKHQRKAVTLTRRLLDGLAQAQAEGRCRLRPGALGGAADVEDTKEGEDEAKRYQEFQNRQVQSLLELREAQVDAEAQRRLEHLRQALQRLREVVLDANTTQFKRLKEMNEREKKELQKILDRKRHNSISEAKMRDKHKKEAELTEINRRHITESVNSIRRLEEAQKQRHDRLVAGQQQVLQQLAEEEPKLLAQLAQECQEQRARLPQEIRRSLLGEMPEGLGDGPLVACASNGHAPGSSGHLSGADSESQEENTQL

inhibition, inactive:
CCOC(=O)N1CCC(c2cc(=O)n(-c3ccccc3)[nH]2)CC1 2.09%
O=c1c2ccccc2c(-c2ccccc2)nn1Cc1ccccc1 -6.9%
COCCNC(=O)C(c1ccc(O)cc1)N(C(=O)CCC(=O)Nc1nccs1)c1ccc(C)cc1 (configuration not stated) -0.24%
CCOc1cccc(-c2nnc3sc(COc4ccc(OC)cc4)nn23)c1 -3.2%
C=CCOc1ccccc1/C=N/NC(=O)Cc1ccccc1 -2.73%
CCOC(=O)[C@]12CCCC=C1N(CCCOC)C(=O)[C@@H]2CC(=O)N1CCOCC1 -1.19%
COc1cc(NC(=O)COC(=O)c2ccc([N+](=O)[O-])s2)cc(OC)c1OC 2.2%
COc1ccc(/C(C)=N/N2CCOCC2)c(O)c1 -14.9%
COCc1cc(C(C)=O)ccc1OC 0.95%
Cc1nc(-c2ccc(F)cc2)c(CC(=O)N2CCN(S(=O)(=O)c3ccc(F)cc3)CC2)s1 -1.44%
COc1ccccc1CCNC(=O)CN1C(=O)NC2(CCCC2)C1=O 7.54%
CCN(CC)Cc1csc2ccc(Br)cc12 0.36%
Cc1ccc(C(=O)Nc2ccc(C)c(S(=O)(=O)N(C)C)c2)s1 -7.5%
CCn1c(SCC(C)=O)nc2sc3c(c2c1=O)CCCC3 -2%
Cc1ccc(-c2cn(S(=O)(=O)c3cccc([N+](=O)[O-])c3)nc2N)cc1 -2.7%
COC(=O)CN1C(=O)C(O)=C(C(C)=O)C1c1ccc([N+](=O)[O-])cc1 (configuration not stated) 2.66%
Nn1cnnc1N/N=C/c1cc([N+](=O)[O-])c(Cl)cc1Cl -0.09%
OC(CNCC1CCCO1)Cn1c2ccc(Br)cc2c2cc(Br)ccc21 (configuration not stated) -1.89%
CCCCc1nc2ccccc2c(NC(=O)CN2CCN(C)CC2)c1CCC -2.31%
Clc1ccc(C2[C@H]3CN(CC4CCCCC4)[C@H](c4ccccc4)C34CC2(c2cccnc2)C4)cn1 (some centres not stated) -4.05%
CN(C)S(=O)(=O)c1cccc(NC(=O)COC(=O)C2(c3ccccc3F)CCCC2)c1 0.6%
CCOc1ccccc1NC(=O)CCN1CCN(S(=O)(=O)c2ccc(OC)cc2)CC1 -0.62%
O=C(CSc1nnc(-c2ccncc2)n1C1CCCCC1)Nc1ccccc1 -1.28%
COc1ccc(C(CNC(=O)c2cc(S(=O)(=O)Nc3cccc(C)c3)ccc2C)N2CCCC2)cc1 (configuration not stated) -3.32%
CC(=O)c1c(C)[nH]c(C(=O)OCC(=O)Nc2cc(S(=O)(=O)N3CCCCC3)ccc2C)c1C 2.76%
C=CCn1c(SCn2nnc3ccccc3c2=O)nnc1-c1ccc(Cl)cc1 -0.45%
Cc1ccc(/C=N/NC(=O)CSc2nc3ccccc3o2)cc1 -1.23%
